# TIM10 inh = growth inhibitors of isogenic TIM10 control yeast, primary screen, counter-screen for tim10-1 yeast inhibitor project, luminescence, uHTS. S. cerevisiae TIM10 strain growth, BacTiter-Glo luminescence, 24 h. inhibition, % at 10 µM. actives 1.4% (n = 330,000). AID 463195, 2010;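 active = inhibition of 40% or more at the single tested concentration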;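 also: wild-type TIM10 isogenic control strain grown at permissive 25 °C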
# NLRP3 yeast inh = NALP3 inflammasome inhibitors in reconstituted yeast, primary screen, luminescence, uHTS | actives 0.39% (n = 330,000) | Yeast reconstituted NLRP3/ASC/caspase-1, beta-gal luminescence, 24 h | AID 2825, 2010 | inhibition, % at 10 µM;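 active = inhibition of 50% or more; inactive = inhibition below 50%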;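 also: plate controls were induced DMSO wells for no effect and uninduced yeast grown without galactose for full effect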
# PfHsp90 set2 = growth inhibition of PfHsp90-expressing yeast, primary screen, antimalarial PfHsp90 inhibitor project, S. cerevisiae, BacTiter-Glo luminescence, single point, set 2 | BacTiter-Glo ATP, 48 h; yeast lacking PDR1 and PDR3 efflux regulators | inhibition, % at 9.4 µM | actives 0.32% (n = 310,000) | AID 504621, 2011;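 active = every replicate shows inhibition above about 80%, whatever the replicate mean, limit read from the data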;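 also: 0% = DMSO neutral controls and 100% = 20 µM radicicol positive controls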
# tim23-1 inh = growth inhibitors of tim23-1 mutant yeast, primary screen, luminescence, uHTS; AID 463212, 2010; S. cerevisiae tim23-1 growth, BacTiter-Glo luminescence, 24 h; actives 1.3% (n = 330,000); inhibition, % at 20 µM;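 active = growth inhibition of the mutant yeast at or above 50%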;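 also: temperature-sensitive mutant grown at 25 °C; plate controls were DMSO-treated mutant yeast for no effect and medium wells lacking yeast for full effect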
# tim10-1 inh = growth inhibitors of tim10-1 mutant yeast, primary screen, luminescence, uHTS; S. cerevisiae tim10-1 ts strain growth, BacTiter-Glo, 24 h; inhibition, % at 20 µM; actives 2.2% (n = 330,000); AID 463190, 2010;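 active = inhibition of at least 40%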;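 also: mutant grown at 25 °C; 0% = DMSO wells with yeast and 100% = wells holding no yeast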
# tim10-1 confirm = growth inhibitors of tim10-1 mutant yeast, confirmation, single concentration, luminescence, S. cerevisiae | inhibition, % at 20 µM | actives 56% (n = 7,400) | S. cerevisiae tim10-1 ts strain growth, BacTiter-Glo, 24 h | shares compounds with tim10-1 inh;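 active = inhibition of yeast growth at or above a set limit in either of two repeat tests at 20 µM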;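 also: tim10-1 mutant grown at permissive 25 °C to find synthetic lethal compounds; 0% = DMSO yeast wells and 100% = medium wells without yeast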
# TIM10 conf = growth inhibitors of wild-type TIM10 yeast, confirmation, counter-screen for tim10-1 synthetic lethality project, single concentration, luminescence, S. cerevisiae; shares compounds with TIM10 inh; S. cerevisiae tim10 strain growth, BacTiter-Glo luminescence, 24 h; inhibition, % at 10 µM; actives 63% (n = 4,600);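 active = inhibition of yeast growth at or above a set limit in either of two replicates at 10 µM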;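 also: this counterscreen used the strain with wild-type TIM10; 0% = yeast with DMSO and 100% = medium wells lacking yeast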
# An asterisk follows results filed as active; . = no result given. This is a sample that favours compounds with a hit; in the whole collection about 3.7% have one here.
SMILES,TIM10 inh,NLRP3 yeast inh,PfHsp90 set2,tim23-1 inh,tim10-1 inh,tim10-1 confirm,TIM10 conf
CC(C)(C)NC(=O)c1ccc2c(c1)C1C3CCC(C3)C1C(c1ccccc1)N2 (stereo unspecified),42*,7,6,44,44*,34*,-9
C/C(=N\NC(=S)NC1CCCCC1)c1ccccc1,-6,4,-43,30,23,.,.
CCCC/C(O)=C1\C(=O)CC(C)(C)CC1=Nc1ccccc1OC,26,-36,23,31,41*,26,.
O=S(=O)(c1ccc2[nH]c3c(c2c1)CCCC3)N1CCCCC1,41*,6,0,49,40*,28,34*
CCc1ccc(NC(=S)N2CCCCCCC2)cc1,41*,11,-13,29,42*,31,17
CC(=O)C1=C(O)C(=O)N(Cc2ccco2)C1c1ccc2c(c1)OCO2 (stereo unspecified),7,12,17,19,6,.,.
Cc1cc(Br)ccc1NC(=O)CN1C(=O)C2C3CC(c4ccccc4)C(C3)C2C1=O (stereo unspecified),56*,9,-4,32,41*,34*,32*
O=C(/C=C/c1ccco1)Nc1ccccc1N1CCCCC1,54*,-4,.,41,61*,58*,50*
O=c1cc(O)c(-c2ccc(Cl)cc2)c(Cl)[nH]1,-20,6,24,-2,2,.,.
CC(=O)Nc1ccc(S(=O)(=O)N2CCSC2c2ccc(C)cc2)cc1 (stereo unspecified),42*,12,5,32,41*,28,34*
COc1ccc(C2(c3ccc(OC)cc3)NC(=O)N(CC(=O)NC3(C#N)CCCCC3)C2=O)cc1,5,13,-2,15,12,.,.
COc1ccc(NC(=O)CS(=O)(=O)c2ccccc2Cl)cc1,-13,-2,15,5,6,.,.
CCN(Cc1ccncc1)Cc1c(O)ccc2cc(Br)ccc12,30,29,.,30,46*,22,.
CC(C)c1ccc(N2C(=O)CC(Sc3nc4ccccc4o3)C2=O)cc1 (stereo unspecified),53*,33,.,30,52*,46*,41*
Cc1ccc(C(=O)Nc2ccccc2C(=O)NCc2ccccc2)cc1,48*,23,-43,44,47*,41*,4
CCCc1nc2oc3c(NCC4CCCO4)ncnc3c2c2c1COC(C)(C)C2 (stereo unspecified),9,-4,-13,17,35,.,.
COc1cc(/C=N/NC(=O)C(=O)/C=C2\NC3(CCCC3)Cc3ccccc32)ccc1O,47*,-10,-26,45,52*,22,4
CC(Oc1ccc(Br)cc1)C(=O)Nc1cc(S(=O)(=O)N2CCOCC2)ccc1N1CCCC1 (stereo unspecified),3,1,.,-2,2,.,.
COc1cc(/C=C2/C(C)=C(C#N)c3nc(N)c(C#N)c(C)c32)ccc1OCC(=O)O,42*,16,-9,43,41*,23,32*
COc1ccc(C2CC(c3cccs3)=NN2C(=O)CCl)cc1OC (stereo unspecified),15,30,15,34,-8,.,.
c1csc(C2Nc3cccc4cccc(c34)N2)c1,48*,11,-5,40,53*,52*,-2
Cc1nc2ccccc2c(=O)n1NC(=O)c1ccco1,0,14,5,10,0,.,.
CN(C)S(=O)(=O)c1cccc(C(=O)Nc2cc(Cl)cc(Cl)c2)c1,42*,13,2,34,51*,28,-27
CCOC(=O)C1CCCN(C(=O)Cn2sc3nc(C)cc(C)c3c2=O)C1 (stereo unspecified),3,-6,-9,7,41*,30,.
CC(=O)OCC(=O)Nc1c(C)cccc1C,-13,-5,-15,-3,-14,.,.
SMILES,TIM10 inh,NLRP3 yeast inh,PfHsp90 set2,tim23-1 inh,tim10-1 inh,tim10-1 confirm,TIM10 conf
COc1ccc2c(c1)S/C(=C\C(=O)c1ccncc1)N2C,82*,19,75,41,54*,73*,85*
Cc1cc(C(=O)Nc2ccc(S(=O)(=O)N3CCOCC3)cc2)c(C)o1,24,19,-2,26,19,.,.
COC(=O)COc1ccc2c(=O)c(-c3ccccc3)coc2c1,9,11,-8,17,18,.,.
CCOC(=O)c1c(N2C(=O)C=CC2=O)sc(C)c1C,77*,5,154*,20,47*,44*,72*
CCOC(=O)C1Nc2c(F)cc(C)cc2C2c3ccccc3CC12 (stereo unspecified),46*,49,-16,47,49*,55*,59*
CCCC(=O)NC(=S)Nc1cccc(Cl)c1N1CCCCC1,50*,-30,23,42,44*,28,36*
CCOC(=O)c1sc2nc(C)cc(C)c2c1N,13,7,.,6,22,.,.
CC(=O)N1CCN(CC(=O)Nc2c(Cl)cc(Cl)cc2Cl)CC1,8,16,-4,12,0,.,.
CCOC(=O)c1c(CSc2ccccc2)n(C)c2ccc(O)c(CN3CCN(C)CC3)c12,29,10,8,18,31,.,.
Cc1nc([N+](=O)[O-])c(Br)n1CC(=O)c1ccc(Br)cc1,40,19,.,40,48*,35*,40*
CN(Cc1c(C(=O)N(C)Cc2ccccc2)nc2ccccn12)CC1Cc2ccccc2O1 (stereo unspecified),28,6,-3,40,28,.,.
COc1cccc(/C=C2/SC(=S)N(CC(=O)Nc3nnc(C)s3)C2=O)c1,.,.,-12,.,.,.,.
Cc1nnc(NS(=O)(=O)c2ccc(N=Nc3ccc(N)nc3N)cc2)s1,.,.,-8,.,.,.,.
O=C(NCC(c1ccco1)N1CCN(c2ccccc2F)CC1)C(=O)NC1CCCC1 (stereo unspecified),12,12,.,2,-1,.,.
COc1ccccc1C(=O)NCCC(=O)N(C)CC(=O)Nc1c(Cl)cccc1Cl,4,3,11,-2,-7,.,.
Cc1cc(NCc2ccccn2)n2nc(C)c(-c3ccc(Cl)cc3)c2n1,27,17,2,17,18,.,.
CCOC(=O)c1ccc(NC(=O)C2COc3ccccc3O2)cc1 (stereo unspecified),-4,32,5,38,22,.,.
CCOC(=O)N1CCN(S(=O)(=O)c2ccc(C(=O)N(CCN(C)C)c3nc4ccc(CC)cc4s3)cc2)CC1,7,23,16,8,31,.,.

# Compound activity (PubChem)
